# Source: paper PMC5540273 (PLoS ONE, 2017)
# Tested on: GRK7
# Details: concentration: 1 μM, replicates: in singlicate; n = 1
# 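Also: KINOMEscan kinase panel screen.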
row,Compound,%Inh [%]
1,COc1ccc(CNC(=O)NC2CCN(c3ccnc(Nc4ccc(F)cc4)n3)CC2)cc1 [GSK1379788],0
2,COc1cc(Nc2nccc(-c3c(-c4cccc(NC(=O)c5c(F)cccc5F)c4)nn4ncccc34)n2)cc(OC)c1OC [GSK327238],0
3,CCCCc1nn2ncccc2c1-c1ccnc(Nc2ccc(N3CCN(C)CC3)cc2)n1 [GW684941],0
4,CC(C)c1nc(-c2cccc(NS(=O)(=O)c3c(F)cccc3F)c2F)c(-c2ccnc(Nc3ccc(N4CCOCC4)nc3)n2)s1 [GSK2008607],0
5,NCCCC(NC(=O)c1cc(Br)c(-c2ccnc3[nH]ccc23)s1)c1ccccc1.O=C(O)C(F)(F)F.O=C(O)C(F)(F)F (stereo not shown) [GSK1287544],83
6,CN(C)S(=O)(=O)c1cc(-c2ccc3nccc(-c4cccc(S(N)(=O)=O)c4)c3c2)cnc1N [GSK1669921],8

# Tested on: GSK3A
# Details: concentration: 1 μM, replicates: in singlicate; n = 1
row,Compound,%Inh [%]
1,Nc1ncc(-c2cccnc2)c2scc(-c3ccc4c(c3)CCN4C(=O)Cc3ccccc3)c12 [GSK683281],24
2,c1ccc(Oc2ccc(Nc3ccnc4cc(-c5ccc(CNCCN6CCOCC6)o5)ccc34)cc2)nc1 [GW567145],6
3,Cl.Cl.NCC(NCc1ccc(-c2ccnc3[nH]ccc23)s1)c1ccccc1 (stereo not shown) [GSK1321565],0
4,CCn1c(-c2nonc2N)nc2c(C#CC(C)(C)O)nc(OC[C@H](N)c3ccccc3)cc21 [GSK943949],66
5,O=C(Nc1cccc(-c2nn3ncccc3c2-c2ccnc(Nc3ccccc3)n2)c1)c1c(F)cccc1F [GSK198271],16
6,CCS(=O)(=O)c1ccc(OC)c(Nc2nccc(-c3c(-c4cccc(NC(=O)c5c(F)cccc5F)c4)nn4ncccc34)n2)c1 [GSK326180],12
7,C[C@@H](Oc1cc(-n2cnc3cc(-c4ccnc(NCCS(C)(=O)=O)c4)ccc32)sc1C(N)=O)c1ccccc1Cl [GSK907232],0
8,Oc1cc(Nc2ccnc3cc(I)ccc23)ccc1F [GW552771],17
9,Nc1ncc(-c2ccc3nccc(-c4ccncc4)c3c2)cc1S(=O)(=O)N1CCOCC1 [GSK1627798],1
10,Cl.Cl.NCC(C(=O)Nc1cc(Br)c(-c2ccnc3[nH]ccc23)s1)c1ccccc1 (stereo not shown) [GSK1269851],0
11,COc1ccc(Nc2nccc(N3CCC(NC(=O)Nc4cccc(OC)c4)C3)n2)cc1 (stereo not shown) [GSK1379742],13
12,Cc1cccc(NC(=O)Nc2ccc(Oc3ncnc4ccn(C)c34)cc2)c1,0
13,O=C(Nc1ccccc1F)NC1CCN(c2ccnc(Nc3ccc(F)cc3)n2)CC1 [GSK1379800],5
14,COc1cccc(C2=C(Nc3ccc(Cl)c(C(=O)O)c3)C(=O)NC2=O)c1 [SB-390769],56
15,O=c1[nH]cc(-c2ccc(N3CCOCC3)cc2)c2sc(-c3cn[nH]c3)cc12 [GSK2276055],97.7
16,COc1ccc(Nc2nccc(NCCNC(=O)c3cc4ccccc4s3)n2)cc1 [GSK1379896],7
17,O=C(Nc1cccc(-c2nn3ccccc3c2-c2ccnc(Nc3cccc(C(F)(F)F)c3)n2)c1)c1c(F)cccc1F [GSK292658],5
18,COc1cccc(-c2ccc3c(NC(=O)C4CC4)n[nH]c3n2)c1 [SB-710903],88
19,Cc1cccc(Nc2nc(N[C@H]3CCNC3)ncc2C(N)=O)c1.Cl [GSK2197149],0

row,Compound,%Inh [%]
1,Fc1ccc(-c2ncn(C3CCNCC3)c2-c2ccnc(Oc3ccc(-c4ccccc4)cc3)n2)cc1 [SB-245391],0
2,O=C(NC1CCN(c2ccnc(Nc3ccc(F)cc3)n2)C1)c1cc2ccccc2s1 (stereo not shown) [GSK1379716],0
3,COc1cccc(C(=O)Nc2cccc(Oc3ccc4nc(NC(=O)C5CC5)cn4n3)c2)c1,8
4,Cl.NC(=O)c1cccc(Nc2nccc(Nc3ccc(Oc4c(Cl)cccc4Cl)c(Cl)c3)n2)c1 [GW659009],0
5,O=C(Nc1n[nH]c2cc(-c3ccoc3)ccc12)C1CC1 [SB-738481],92.7
6,Cl.c1ccc(-c2ccc3c(Nc4ccc5[nH]ccc5c4)ccnc3c2)nc1 [GW440138],26
7,COc1ccc(-c2coc3ccc(-c4nnc(SCc5ccc(OC)c(C(F)(F)F)c5)o4)cc23)cc1,25
8,COc1cc2c(cc1OCCN1CCNCC1)ncc1c3ccc(C#N)cc3[nH]c21,0
9,CN(c1ccc(NC(=O)Nc2cc(C(F)(F)F)ccc2F)cc1)c1ccnc(Nc2ccc(S(N)(=O)=O)cc2)n1 [GW809893],68
10,Cn1cc(-c2ccc3c(c2)CCN3C(=O)Cc2cccc(F)c2)c2c(N)ncnc21 [GSK2603358],4
11,CN(C)Cc1ccc(-c2ccc3c(Nc4ccc(Oc5ccccn5)cc4)ccnc3c2)o1 [GW567148],0
12,c1ccc(-c2n[nH]cc2Nc2ccnc3ccccc23)nc1 [GW694077],0
13,COc1ccc(CNC(=O)NC2CCN(c3ccnc(Nc4ccc(F)cc4)n3)CC2)cc1 [GSK1379788],2
14,COc1cc(Nc2nccc(-c3c(-c4cccc(NC(=O)c5c(F)cccc5F)c4)nn4ncccc34)n2)cc(OC)c1OC [GSK327238],11
15,CCCCc1nn2ncccc2c1-c1ccnc(Nc2ccc(N3CCN(C)CC3)cc2)n1 [GW684941],7
16,CC(C)c1nc(-c2cccc(NS(=O)(=O)c3c(F)cccc3F)c2F)c(-c2ccnc(Nc3ccc(N4CCOCC4)nc3)n2)s1 [GSK2008607],53
17,NCCCC(NC(=O)c1cc(Br)c(-c2ccnc3[nH]ccc23)s1)c1ccccc1.O=C(O)C(F)(F)F.O=C(O)C(F)(F)F (stereo not shown) [GSK1287544],0
18,CN(C)S(=O)(=O)c1cc(-c2ccc3nccc(-c4cccc(S(N)(=O)=O)c4)c3c2)cnc1N [GSK1669921],0
